Compounds with a hit are over-represented: about 4.5% of the library has one in this group of screens.
hgDAF12 agonist: agonists of H. glycines DAF-12 nuclear receptor; HEK293 GAL4-hgDAF12 UAS-luciferase reporter, agonist luminescence; normalized to butyrate control; activation, % at 6.8 µM; 370,000 compounds, 1.8% hits;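 active means activation above a cutoff set at the mean of all screened compounds plus 3 SD, cut at about 10% in these data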;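 further: 0% = DMSO wells and 100% = sodium butyrate wells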
ssDAF12 agonist: S. stercoralis DAF-12 activation, primary screen; 370,000 compounds, 1% hits; HEK293 ssDAF-12/GRIP1 lit1-tk-luc reporter, luminescence; % of 3 µM dafachronic acid response; AID 652126; activation, % at 6.8 µM;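 active means activation above the mean over all tested compounds plus 3 SD, cut at about 0.9% in these data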;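 further: 0% = DMSO-only wells and 100% = 3 µM delta7-dafachronic acid wells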
hcDAF12 agonist: H. contortus DAF-12 activation, primary screen | HEK293 hcDAF-12 lit1-tk-luc reporter, luminescence; 0% DMSO, 100% Δ7-dafachronic acid | activation, % at 6.8 µM | 370,000 compounds, 1.4% hits | AID 652067;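 active means activation above the mean of all tested compounds plus 3 SD, cut at about 5.5% in these data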;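 further: 100% = response to 3 µM Δ7-dafachronic acid high control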
GAA850 FXN act: increases GAA850 frataxin promoter reporter activity; HEK293 lucGAA850 FXN promoter luciferase reporter, 24 h; percent of 10 µM SAHA response; activation, % at 6 µM; 360,000 compounds, 0.56% hits;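 active means activation above the average of all compounds screened plus 3 SD, cutoff fixed separately per campaign, cut at about 7.5% in these data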;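 further: 0% = DMSO wells and 100% = 10 µM SAHA wells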
DAX1 inh-1: DAX1 (NR0B1) inhibition, primary screen. HEK293T StAR-luciferase reporter, SF-1/DAX-1 repression relief. inhibition, % at 6.8 µM. AID 652010. 370,000 compounds, 1.1% hits;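 active means inhibition above the mean over all tested compounds plus 3 SD, cut at about 3.6% in these data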;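 further: 0% = DAX-1 cells with DMSO and 100% = cells lacking DAX-1 with DMSO; higher inhibition means more luminescence from relief of DAX-1 repression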
DAX1 inh-2: inhibits human nuclear receptor DAX1 | HEK293 Gal4-DAX1 luciferase reporter, luminescence | inhibition, % at 6.75 µM | 340,000 compounds, 0.99% hits | AID 504766;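 active means inhibition above the mean over all tested compounds plus 3 SD, cut at about 4.2% in these data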;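 further: 0% = DAX1-transfected cells with DMSO and 100% = empty-vector control cells with DMSO; inhibition shows as a rise in luminescence from relieved DAX1 repression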
Target sequence (P51843 207-470 limits assumed): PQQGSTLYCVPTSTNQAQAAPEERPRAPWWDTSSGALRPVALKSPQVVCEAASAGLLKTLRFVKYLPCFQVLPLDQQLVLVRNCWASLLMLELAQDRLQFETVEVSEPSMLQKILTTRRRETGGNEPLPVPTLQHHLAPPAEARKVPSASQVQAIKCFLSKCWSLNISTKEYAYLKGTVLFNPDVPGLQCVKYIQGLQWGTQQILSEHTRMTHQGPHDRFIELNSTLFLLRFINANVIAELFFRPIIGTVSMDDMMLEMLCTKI
GAA30 FXN cntr: counter-screen for GAA850 frataxin promoter activators: GAA30 promoter activation | activation, % at 6 µM | AID 588350 | shares compounds with GAA850 FXN act | 1,900 compounds, 66% hits | HEK293 lucGAA30 FXN promoter luciferase, 24 h; DMSO = 0%, 5 µM ipriflavone = 100%;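 active means mean activation above the mean of solvent-only control wells plus 3 SD, cut at about 22% in these data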;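 further: counterscreen of GAA850 promoter hits where activity marks nonselective or luminescence artifacts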
FXN GAA850 conf: confirmation of GAA850 frataxin (FXN) promoter activators; 1,900 compounds, 86% hits; activation, % at 6 µM; shares compounds with GAA850 FXN act; HEK293 lucGAA850 FXN promoter luciferase reporter, 24 h; 100% = activation by SAHA;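 active means mean activation above a set limit taken from the primary screen, cut at about 8% in these data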;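 further: 0% = DMSO wells and 100% = 10 µM SAHA wells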
DAX1 conf: NR0B1 (human) inhibition, confirmation | shares compounds with DAX1 inh-1 | HEK293T StAR-promoter luciferase reporter, SF-1/DAX-1 repression | inhibition, % at 6.8 µM | 2,400 compounds, 87% hits | AID 652134;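 active means inhibition above the average of every tested compound plus 3 SD, cut at about 3.8% in these data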;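 further: 0% = DAX-1 cells with DMSO and 100% = no DAX-1 control cells with DMSO; active compounds raise luminescence by relieving repression of the StAR reporter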
SF1 mutant ctr: nonselective inhibitor or artifact in SF-1 mutant DAX1 counter-screen; shares compounds with DAX1 inh-1; HEK293 StAR-luciferase, SF-1 AF2 mutant, luminescence; inhibition, % at 6.8 µM; 2,400 compounds, 78% hits; AID 652136;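 active means inhibition above the mean of all tested compounds plus 3 SD, cut at about 3% in these data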;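 further: 0% = DAX-1 transfected cells with DMSO and 100% = cells without DAX-1 with DMSO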
LXRb hcDAF ctr: LXR-beta agonism as hcDAF-12 counter-screen; shares compounds with hcDAF12 agonist; HEK293 Gal4-LXR tk-luc reporter, luminescence, 24 h; normalized: DMSO 0%, positive control 100%; activation, % at 6.8 µM; 3,400 tested, under 10 active; AID 743027;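 active means mean percent activation of the reporter above a cutoff set as the average over tested compounds plus their standard deviation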
Target sequence (P55055 whole entry, looked up, the tested form may be a part): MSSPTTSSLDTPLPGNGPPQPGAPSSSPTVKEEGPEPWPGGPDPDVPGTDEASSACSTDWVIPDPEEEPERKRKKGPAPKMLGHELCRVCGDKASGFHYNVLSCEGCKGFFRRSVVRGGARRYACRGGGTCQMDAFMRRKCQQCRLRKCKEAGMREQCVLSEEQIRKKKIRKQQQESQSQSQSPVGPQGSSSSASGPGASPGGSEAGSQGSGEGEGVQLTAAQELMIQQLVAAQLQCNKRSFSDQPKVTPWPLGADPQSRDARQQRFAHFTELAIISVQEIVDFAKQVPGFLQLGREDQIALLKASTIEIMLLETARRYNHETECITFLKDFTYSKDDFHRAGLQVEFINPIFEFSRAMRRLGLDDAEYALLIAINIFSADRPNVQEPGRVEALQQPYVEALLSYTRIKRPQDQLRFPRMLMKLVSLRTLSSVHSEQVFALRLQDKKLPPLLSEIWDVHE
hcDAF12 conf: confirmation of H. contortus DAF-12 agonists; activation, % at 6.8 µM; HEK293 hcDAF-12 lit1-tk-luc reporter, luminescence; % of Δ7-dafachronic acid response; shares compounds with hcDAF12 agonist; 3,400 compounds, 61% hits;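 active means mean activation across triplicate tests above the threshold derived from the earlier primary screen, cut at about 5.5% in these data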;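 further: 0% = DMSO only wells and 100% = 3 µM Δ7-dafachronic acid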
hgDAF12 conf: hgDAF-12 agonism, confirmation assay; shares compounds with hgDAF12 agonist; HEK293 GAL4-hgDAF12 luciferase reporter, agonist mode; percent of butyrate response; activation, % at 6.8 µM; 3,300 compounds, 80% hits; AID 743050;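 active means mean activation over triplicate wells above the hit cutoff derived from the earlier primary screen, cut at about 11% in these data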;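 further: 0% = DMSO low control and 100% = 2 mM sodium butyrate high control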
LXRb DAF12 ctr: activates human LXR-beta, counter-screen for DAF-12 agonists | shares compounds with hgDAF12 agonist | HEK293 Gal4-LXR luciferase reporter, 24 h | activation, % at 6.8 µM | 3,300 tested, under 10 active;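 active means mean activation of the triplicate above a set limit carried over from the primary screen, none filed active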
* marks the source's active call; other numbers are inactive results; . = no result given; ! = not confirmed by another sample.

SMILES | hgDAF12 agonist | ssDAF12 agonist | hcDAF12 agonist | GAA850 FXN act | DAX1 inh-1 | DAX1 inh-2 | GAA30 FXN cntr | FXN GAA850 conf | hgDAF12 conf | LXRb DAF12 ctr | others
C[n+]1c2cc(N)ccc2cc2ccc(N)cc21 | 13*! | 0 | 6.6* | 20* | -3 | -1 | 16 | 138* | 8 | 1 | LXRb hcDAF ctr=1;hcDAF12 conf=11*
Cc1ccc(-c2nc3cccnc3s2)cc1NC(=O)C1c2ccccc2Oc2ccccc21 | 4 | 0 | 5 | 4 | 0 | 0 | . | . | . | .
O=C(c1cccc(F)c1)n1ccc2ccc(-c3ccc4ccn(Cc5ccccc5)c4c3)cc21 | 1 | -1 | -1 | . | -1 | . | . | . | . | .
CCOC(=O)C1(C)CCCN(C(=O)c2ccc(OC(F)F)cc2)C1 (stereo unspecified) | 2 | -1 | -1 | 1 | 0 | . | . | . | . | .
O=C(OCc1nnc(-c2ccc(Cl)cc2)o1)c1ccc(O)cc1 | 5 | -1 | -1 | 3 | -1 | 1 | . | . | . | .
C(=C\c1nc(-c2cccnc2)no1)/c1ccccc1 | 13* | 1.0* | 3 | 8.7* | 2 | 1 | 124* | 43* | 12* | 0
O=c1nc(N/N=C/c2c[nH]c3ccccc23)cn[nH]1 | 17* | 1 | 4 | 7.8* | 3 | -1 | 103* | 24* | 13* | 1
Brc1ccc(-c2csc(N3CCNCC3)n2)cc1 | 0 | -2 | 3 | . | . | . | . | . | . | .
O=C(NCCCN1CCOCC1)c1cc(-c2cccs2)on1 | 24* | 0 | 4 | 20* | -1 | 3 | 113* | 80* | 46* | 0
Cc1ccc(NC(=O)c2nc[nH]c2C(=O)NCCCNC(=O)c2[nH]cnc2C(=O)Nc2ccc(C)cc2)cc1 | . | . | . | 1 | . | 0 | . | . | . | .
COc1ccc2c(c1)CNC2CS(=O)(=O)NCCc1ccccc1 (stereo unspecified) | -1 | -1 | 3 | . | -1 | . | . | . | . | .
COc1c(O)ccc(/C=N/NC(=O)c2ccc3c(c2)OCCO3)c1[N+](=O)[O-] | 15* | 0 | 2 | 7.7* | 2 | 3 | 71* | 19* | 9 | 0
COCCn1c(C)cc(C(=O)Cn2nc(C(=O)O)c3ccccc3c2=O)c1C | 14* | 0 | 1 | 9.4* | 4 | 1 | 98* | 35* | 12* | 0
CC(C)CN(CC(C)C)C(=O)CSc1nc2cccnc2n1C | -5 | -1 | -3 | . | -2 | . | . | . | . | .
CC(=O)c1cc2c(C)c(C(=O)c3ccccc3)oc2cc1O | 26* | 1.7* | 7.5* | 8.8* | 4.0* | 1 | 122* | 39* | 21* | 1 | LXRb hcDAF ctr=2;hcDAF12 conf=5.8*
Cc1ccc2nc(-c3ccc4c(c3)NC(=O)CO4)cn2c1 | 14* | 0 | 4 | 8.5* | 4.5* | 3 | 98* | 30* | 14* | 1
CC(C)CN1C(=O)[C@]2(CC(=O)N(C)C2c2ccccc2)c2cc(-n3cc(CO)nn3)ccc21 (stereo partly specified) | -3 | 0 | 0 | . | 1 | . | . | . | . | .
O=C(NCCCn1ccnc1)c1cc(-c2cccs2)on1 | 53* | 0 | 7.6* | 41* | -1 | 4 | 159* | 114* | 51* | 0 | LXRb hcDAF ctr=0;hcDAF12 conf=4
CCc1ccc(/C=C/C(=O)NC2=NCCS2)cc1 | 10 | 0 | 4 | . | . | . | . | . | . | .
Nc1c(-c2cccs2)cnn1-c1nc(-c2ccc(Cl)cc2Cl)cs1 | 1 | -1 | 1 | 1 | -1 | 3 | . | . | . | .
CCCCOC(=O)Nc1ccc(N2CCCCC2)cc1 | 13* | 0 | 4 | 8.1* | 3 | 1 | 93* | 31* | 13* | 1
COc1ccc(NC(=O)C2CCCC2)cc1 | 5 | -1 | 1 | 2 | 0 | 1 | . | . | . | .
O=C(NC1CCCC1)c1cc(-c2cccs2)on1 | 47* | 0 | 6.1* | 18* | 2 | 4.7* | 159* | 92* | 43* | 1
Cc1cc(NC(=O)COc2cc(F)cc(F)c2)n(-c2ccccc2)n1 | 3 | -2 | -2 | . | -2 | . | . | . | . | .
COc1cc2ccccc2cc1C(=O)Nc1ccccc1Cl | 16* | 2.2* | 12* | 8.2* | 3 | 4.8* | 121* | 39* | 20* | 1 | LXRb hcDAF ctr=1;hcDAF12 conf=15*
SMILES | hgDAF12 agonist | ssDAF12 agonist | hcDAF12 agonist | GAA850 FXN act | DAX1 inh-1 | DAX1 inh-2 | GAA30 FXN cntr | FXN GAA850 conf | hgDAF12 conf | LXRb DAF12 ctr | others
COc1ccccc1-c1ccc2c(c1)C(C)(Cc1ccc(Cl)cc1)C(=O)N2 (stereo unspecified) | -1 | -1 | 1 | 2 | 1 | . | . | . | . | .
Cc1ccsc1/C=C/c1ccc2cccc(O)c2n1 | 17* | 1.8* | 15* | 8.5* | 3 | 3 | 4 | 24* | 22* | 1 | LXRb hcDAF ctr=2;hcDAF12 conf=14*
Cc1c(-c2nc(N)nc(Nc3ccccc3F)n2)oc2ccccc12 | 14* | 0.9* | 7.5* | 14* | 3.7* | 4 | 112* | 48* | 18* | 1 | LXRb hcDAF ctr=2;hcDAF12 conf=7.3*
COC(=O)C1CN(Cc2ccc(F)cc2)CCS(=O)(=O)N1Cc1cn(Cc2ccccc2)nn1 (stereo unspecified) | 3 | -1 | -1 | . | -1 | . | . | . | . | .
CC(=O)Nc1sc2c(c1C(N)=O)CCC2 | 0 | -1 | 1 | 0 | 0 | 0 | . | . | . | .
CCn1c(C)nc2cc(C(=O)N/N=C/c3ccccc3C)ccc21 | 14* | 0 | 3 | 13* | 3 | 1 | 93* | 36* | 14* | 1

Screens from PubChem.
